# From PubChem
# TSHR antagonist: antagonists of human thyroid stimulating hormone receptor | activity change, negative = inhibition, % at 11.5 µM | AID 504810 | P16473 | TSHR-expressing cells, TSH-stimulated cAMP HTRF, 2 h; active compounds read low | 330,000 compounds, 0.2% hits;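 active = activity change below a set negative limit, meaning inhibition stronger than a set level, cut at about -70% in these data; inconclusive = activity change between two set negative limits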
#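 TSHR-expressing cells, 200/well, pre-treated with compound, then stimulated with EC80 TSH (4nM final) for 2 hours at 37 deg C. cAMP measured by competitive HTRF: anti-cAMP cryptate antibody in lysis buffer plus cAMP-d2, read after 30 minutes at room temperature.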
# ELG1 repair inh: ELG1-dependent DNA repair inhibition; HEK293T ELG1-luciferase reporter, luminescence, 16 h; DNA damage induced by 5-fluorouridine; Potency, µM (highest dose often 46.1 µM), hits mostly inhibitors; 330,000 compounds, 2.3% hits; note: nearly all actives have a fitted effect of over 55% in size
#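 DMSO vehicle served as the neutral condition. Each well held 2,000 cells given 5-fluorouridine plus compound; after 16 hr at 37 °C/5% CO2, ONE-Glo was added and luciferase measured 30 min later.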
# Coupling enz: counter-screen for Giardia aldolase inhibitors: coupling enzyme system | coupling enzyme system counterscreen, AmpLite Red fluorescence | activity change, negative = inhibition, % at 58.2 µM, hits read low | 290,000 compounds, 0.67% hits | AID 2472; in the data active = activity change below about -30%
#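 Counterscreen lacking aldolase: glyceraldehyde-3-phosphate coupling-enzyme reagent preincubated 10 min at RT with compound (at 57.5 uM final), then substrate/coupling system with AmpLite Red added; fluorescence read at 525/598 nm after 20 min RT.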
# VP16 counter: counter-screen for ROR gamma inhibitors: Gal4-VP16 reporter. Drosophila S2 Gal4-VP16 UAS-luciferase, luminescence, 20 h. Potency, µM (highest dose often 53.6 µM), usual class: inhibitors. 310,000 compounds, 3.5% hits;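 note: Gal4-VP16 expression switched on by copper sulfate through the metallothionein promoter; nearly all actives have a fitted effect of over 50% in size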
# RORg inh: inhibitors of mouse ROR gamma transcriptional activity; Drosophila S2 Gal4-RORgamma UAS-luciferase reporter, 20 h; 310,000 compounds, 5.4% hits; AID 2551; P51450; Potency, µM (series often up to 53.6 µM), most hits filed as inhibitors; note: nearly all actives have a fitted effect of over 60% in size
# Target sequence (P51450 whole entry, looked up, the tested form may be a part): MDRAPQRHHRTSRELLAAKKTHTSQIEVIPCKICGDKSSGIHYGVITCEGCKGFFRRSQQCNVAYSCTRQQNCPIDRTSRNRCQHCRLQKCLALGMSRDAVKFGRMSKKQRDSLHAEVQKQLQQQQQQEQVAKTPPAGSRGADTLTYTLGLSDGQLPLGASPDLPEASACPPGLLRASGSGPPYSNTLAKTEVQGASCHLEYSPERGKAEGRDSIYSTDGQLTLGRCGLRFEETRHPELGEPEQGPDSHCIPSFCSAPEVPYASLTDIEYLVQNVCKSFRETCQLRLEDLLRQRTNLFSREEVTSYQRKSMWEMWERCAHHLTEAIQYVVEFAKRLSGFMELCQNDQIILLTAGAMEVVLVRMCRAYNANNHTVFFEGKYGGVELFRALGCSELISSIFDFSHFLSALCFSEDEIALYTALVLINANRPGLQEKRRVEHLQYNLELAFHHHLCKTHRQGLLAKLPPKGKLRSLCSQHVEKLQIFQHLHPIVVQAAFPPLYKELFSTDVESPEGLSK
#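 Schneider cells (Drosophila), stable Gal4 DBD–ROR gamma + UAS-luc; 1 hr cmpd preincubation; Cu2+ induction 700 uM final; 20 hr ambient; luminescence.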
# Hits are given with their value; 0 = inactive; ? = inconclusive; - = no result given. Hits are enriched below; roughly 8% of the tested compounds scored in any of these assays. Unless noted, calls come from the whole dose curve; as a rule, active = well fitted curve in the direction sought with a large enough effect; inconclusive = small, poorly fitted or top-dose-only effect, or another doubt; inactive = no such curve, though single readings can be large; an effect the other way counts as inactive or inconclusive.
SMILES,TSHR antagonist,ELG1 repair inh,Coupling enz,VP16 counter,RORg inh
C=CC[C@H](CC(=O)N(CCO)Cc1ccccc1)C(=O)NC[C@H](OC(=O)[C@@H](CC=C)Cc1ccc(F)cc1)c1ccccc1,0,15µM,-,-,-
Cc1ccccc1-c1cc(C(=O)NCc2ccc(OC(F)(F)F)cc2)n(CC2CC(c3cccnc3)=NO2)n1 (stereo not drawn),0,18µM,-,-,-
COc1cc2c(cc1OC)C(COc1ccc([N+](=O)[O-])cc1)N(C(C)=O)CC2 (stereo not drawn),0,8.2µM,0,0,0
COC(=O)CSc1nc(N)c2c3c(sc2n1)CCCC3,0,0,0,0,?
O=C(/C=C/Nc1ccc(F)c(Cl)c1)c1ccccc1,0,?,0,0,0
CC1CCCC/C1=N\NC(=S)NCCc1ccccc1 (stereo not drawn),0,0,0,1.8µM,0.35µM
Cc1cccc(OCC(=O)Nc2ccncc2)c1C,0,0,0,3.2µM,?
C[C@H](CO)N1C[C@H](C)[C@@H](CN(C)C(=O)Nc2ccccc2)Oc2c(NC(=O)Nc3ccc(C(F)(F)F)cc3)cccc2C1=O,0,?,-,-,-
COc1cccc(OCc2cc(C(=O)NCc3cnc4ccccn34)no2)c1,0,0,-,?,0
Cc1ccc(OCc2cc(C(=O)NC(C)Cc3cccnc3)no2)cc1C (stereo not drawn),0,?,-,0,?
C=CCN(C(=O)c1csnn1)C(C(=O)NC1CCCC1)c1ccccc1 (stereo not drawn),0,0,0,0,0
CC1CCC(C(C)C)C(OC(=O)C[n+]2cccc(C(N)=O)c2)C1 (stereo not drawn),0,0,0,0,0
Cc1ccc(OCCSc2ncnc3sc(C)c(C)c23)cc1C,0,0,0,0,11µM
COCCNC(=S)Nc1ccc([N+](=O)[O-])cc1C,0,0,0,?,?
CNC[C@H](O)c1ccc(O)c(O)c1,0,0,-34,0,?
CCOC(=O)C1CCCN(S(=O)(=O)CCNC(=O)c2ccc(F)cc2)C1 (stereo not drawn),0,0,-,-,-
CCCCn1nc(C(=O)N(C)C2CCCCC2)c2ccccc2c1=O,0,?,-,-,-
Cc1ccc(C)c(/C=N/NC(=S)NC(C)C)c1,0,0,0,3.16µM,2.24µM
Cc1ccc(OCCC(=O)OCC(=O)N2CCN(S(=O)(=O)c3ccc(C)cc3)CC2)cc1,0,0,-,-,-
Clc1ncnc2scc(-c3ccc(Br)cc3)c12,0,0,0,?,11µM
Cc1occc1C(=O)N/N=C/c1sc(N2CCOCC2)nc1-c1ccccc1,0,?,0,?,13µM
Cc1cccc(NC(=S)NCc2ccccc2Cl)c1C,0,?,0,4µM,5µM
CCN(CC(=O)Nc1c(F)cccc1F)C(=O)C1CCN(S(=O)(=O)c2ccc(C)cc2C)CC1,-,0,-,-,-
COc1ccc(CNC(=O)C2CCCN(c3ncnc4c3nc3n4CCCCC3)C2)cc1 (stereo not drawn),0,0,0,0,0
COc1cccc(/C=N/NC(=O)Cn2nc(C)c([N+](=O)[O-])c2C)c1O,0,0,0,0.794µM,0.355µM
SMILES,TSHR antagonist,ELG1 repair inh,Coupling enz,VP16 counter,RORg inh
CCNc1nnc(-c2ccccc2OC)s1,0,?,0,0,0
O=C(CCCn1c(=S)[nH]c2cc3c(cc2c1=O)OCO3)N1CCN(c2ccc(Cl)cc2)CC1,0,23.1µM,0,5.62µM,6.31µM
N/C(Cc1ccc(Cl)cc1)=N\OC(=O)c1ccccc1,0,0,0,0,0
O=C(CSc1nncs1)Nc1ccc(Cl)cc1C(F)(F)F,0,?,-,-,-
CCN(CC)CCCNc1nc2cc(OC)c(OC)cc2c2nc(-c3cccnc3)nn12,0,0,0,?,0
CCNC(=O)/C(C#N)=C/c1c(N2CCN(Cc3ccc4c(c3)OCO4)CC2)nc2c(C)cccn2c1=O,0,20.6µM,0,0,0
COc1ccc2[nH]c(=O)c(CN(Cc3cccs3)C(=S)Nc3ccccc3)cc2c1,0,?,0,0,0
CC12CC3CC(C)(C1)CC(C(=O)N1CCN(C(=O)C4CCCO4)CC1)(C3)C2 (stereo not drawn),0,0,0,-,-
CN(C)c1ccc(N=Nc2nc3ccccc3n2C)cc1,0,?,0,1.26µM,0.398µM
